# The whole screen tested about 39,000 compounds, of which about 220 (0.56%) showed activity. What follows is part of a selection rich in actives, with near analogues and random picks from the rest.
# Tested on: Escherichia coli K-12 BW25113
# Assay: relative growth (OD600 normalised to plate interquartile mean) (fraction); higher = less growth inhibition, active = 0.2 or less
# Conditions: 50 µM; LB; incubation time: overnight (16-24 h)
# 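Further: Wild-type cells incubated without shaking, value is the mean of two biological replicates.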
row,Structure (SMILES),relative growth
1,Cc1ccc(OC(=O)N(C)C[C@H]2OCc3ccccc3-c3c(n(C)c4ccccc34)C(=O)N([C@H](C)CO)C[C@@H]2C)cc1,1 (inactive)
2,C[C@@H](N)Cc1ccc(O)cc1,0.992 (inactive)
3,NC(=O)c1ccc(N)nc1,0.986 (inactive)
4,C=C(C)[C@@H]1CCC(C)=C[C@H]1c1c(O)cc(CCCCC)cc1O,1.01 (inactive)
5,CNc1ccc2oc(C[C@H]3O[C@@]4(CC[C@H]3C)O[C@H]([C@H](C)C(=O)c3ccc[nH]3)[C@H](C)C[C@H]4C)nc2c1C(=O)O,0.962 (inactive)
6,CCOCC(=O)N1CC[C@H]2CNC[C@H]21,0.983 (inactive)
7,CC12CCC(O)CC1CCC1C2CC(O)C2(C)C(C3=CC(=O)OC3)CCC12O (stereo not drawn),0.988 (inactive)
8,COC(=O)[C@]1(Cc2ccccc2N=[N+]=[N-])N=C(c2ccc(OCCCO)cc2)O[C@@H]1c1ccccc1N=[N+]=[N-],1.03 (inactive)
9,CC(C)=CCCC1(C)C=Cc2c(O)c3c(c(CC=C(C)C)c2O1)OC12C(=CC4CC1C(C)(C)OC2(CC=C(C)C(=O)O)C4=O)C3=O (stereo not drawn),1.01 (inactive)
10,C[N+](C)(C)CCCl,1 (inactive)
11,CN[C@@H]1[C@@H](O)[C@@H](O[C@@H]2[C@@H](O)[C@H](O[C@H]3O[C@H](CN)CC[C@H]3N)[C@@H](N)C[C@H]2N)OC[C@]1(C)O.CN[C@@H]1[C@@H](O)[C@@H](O[C@@H]2[C@@H](O)[C@H](O[C@H]3O[C@H]([C@@H](C)N)CC[C@H]3N)[C@@H](N)C[C@H]2N)OC[C@]1(C)O.CN[C@@H]1[C@@H](O)[C@@H](O[C@@H]2[C@@H](O)[C@H](O[C@H]3O[C@H]([C@@H](C)NC)CC[C@H]3N)[C@@H](N)C[C@H]2N)OC[C@]1(C)O,0.624 (inactive)
12,COP(=S)(OC)Oc1cc(Cl)c(Cl)cc1Cl,0.0496 (active)
13,Cc1nn[nH]n1,0.979 (inactive)
14,Cc1c(N)nc([C@H](CC(N)=O)NC[C@@H](N)C(N)=O)nc1C(=O)N[C@H](C(=O)N[C@@H](C)[C@H](O)[C@@H](C)C(=O)N[C@@H](C(=O)NCCc1nc(-c2nc(C(=O)NCCC[S+](C)C)cs2)cs1)[C@@H](C)O)[C@@H](O[C@H]1O[C@H](CO)[C@H](O)[C@@H](O)[C@H]1O[C@H]1O[C@H](CO)[C@@H](O)[C@H](OC(N)=O)[C@@H]1O)c1cnc[nH]1,0.0324 (active)
15,C[C@@H]1CC[C@@]2(OC1)O[C@H]1C[C@H]3[C@@H]4CC=C5C[C@@H](O[C@@H]6O[C@H](CO)[C@@H](O[C@@H]7O[C@@H](C)[C@H](O)[C@@H](O)[C@H]7O)[C@H](O)[C@H]6O[C@@H]6O[C@@H](C)[C@H](O)[C@@H](O)[C@H]6O)CC[C@]5(C)[C@H]4CC[C@]3(C)[C@H]1[C@@H]2C,0.913 (inactive)
16,CC12CCC3C(CCC4(O)CC(O)CCC34C=O)C1(O)CCC2C1=CC(=O)OC1 (stereo not drawn),0.972 (inactive)
17,CN(C)[C@@H]1C(=O)C(C(N)=O)=C(O)[C@@]2(O)C(O)=C3C(=O)c4c(O)cccc4[C@](C)(O)[C@H]3C[C@@H]12,0.0416 (active)

row,Structure (SMILES),relative growth
1,COc1c(C[C@@H](C)O)c2c3c(C[C@@H](C)O)c(OC)c(=O)c4c(O)cc5c(c6c(cc(O)c(c1=O)c62)OCO5)c43,1.08 (inactive)
2,CC=C1CC(C)C(O)(CO)C(=O)OCC2=CCN3CCC(OC1=O)C23 (stereo not drawn),1.04 (inactive)
3,Nc1ccc(Cl)cc1Cl,1.02 (inactive)
4,O=C1C=C2C(=CCOC2O)O1 (stereo not drawn),0.0434 (active)
5,CC(=O)OC1CC(OC2C(O)CC(OC3C(O)CC(OC4CCC5(C)C(CCC6C5CC(O)C5(C)C(C7=CC(=O)OC7)CCC65O)C4)OC3C)OC2C)OC(C)C1OC1OC(CO)C(O)C(O)C1O (stereo not drawn),0.995 (inactive)
6,CC(C)(C)c1ccc(O)cc1,0.998 (inactive)
7,CC1=C[C@H]2O[C@@H]3[C@H](O)[C@@H](O[C@H]4O[C@H](CO)[C@@H](O)[C@H](O)[C@H]4O)[C@](C)([C@@]2(CO)CC1)[C@]31CO1,0.947 (inactive)
8,CN1C(=O)[C@]23CC4=CC=C[C@H](O)[C@H]4N2C(=O)[C@@]1(CO)SS3,0.0665 (active)
9,CNC(=O)Oc1cccc2ccccc12,1.05 (inactive)
10,c1cnc2[nH]cc(CN3CCNCC3)c2c1,0.977 (inactive)
11,CC[C@@H](C)NC=C1C(=O)NC(=O)NC1=O,1.01 (inactive)
12,Cc1nc(-c2ccc(-c3ccc(C(=O)N4CCc5cc6c(cc54)C4(CCN(C)CC4)CO6)cc3)c(C)c2)no1,0.932 (inactive)
13,CC(C)(O)/C=C/C(=O)[C@](C)(O)[C@H]1[C@H](O)C[C@@]2(C)[C@H]3CC=C4[C@@H](CC(=O)C(=O)C4(C)C)[C@]3(C)C(=O)C[C@]12C,0.979 (inactive)
14,CCn1nc(-c2cccnc2)nc2c(=O)n(C)c(=O)nc1-2,0.846 (inactive)
15,CC12CCC3c4ccc(OC(=O)N(CCCl)CCCl)cc4CCC3C1CCC2O (stereo not drawn),0.992 (inactive)
16,CC(=O)OC1CCC2(C)C(CCC3C2CCC2(C)C(C4=CC(=O)OC4)C(OC(C)=O)CC32O)C1 (stereo not drawn),1.01 (inactive)

# — the supplement of paper PMC9446081
